Data taken from PubChem BioAssay (NCI).
This is part of a sample that, as a whole, favours compounds with a hit. Of some 83,000 tested, about 20% had one in any assay.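 Plates (96-well) were seeded with cells, treated with compound at one concentration, and incubated for 48 hours before percent growth was determined.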 Values without a mark were called inactive. Active and inactive are the calls of the source. How the source made its calls: active means growth percent below 10; inactive means the rest.

Key:
Assay in all cases: NCI-60 one-dose screen, 48 h (100 = growth as untreated, 0 = no growth, -100 = all killed)
Conditions in all cases: 10 µM unless noted
[1] = test system: T-47D breast
[2] = test system: MDA-MB-435 melanoma
[3] = test system: SW-620 colon
[4] = test system: MCF7 breast
[5] = test system: HCC-2998 colon
[6] = test system: KM12 colon
[7] = test system: BT-549 breast
[8] = test system: HCT-116 colon

## C[C@@H]1C(=O)N(C[C@H](Cc2ccccc2)NC(=O)OCc2ccccc2)[C@]1(Cc1ccccc1)C(=O)OC(C)(C)C
[1]
  growth: 43.3%
[2]
  growth: 76.9%
[3]
  growth: 83.2%
[4]
  growth: 61.1%
[5]
  growth: 87.7%
[6]
  growth: 70.3%

## C[C@@H](C[C@H](CCOCc1cccnc1)c1ccccc1)c1cc2ccccc2o1
[7]
  growth: 102%
[2]
  growth: 103%
[3]
  growth: 91.6%
[4]
  growth: 106%
[8]
  growth: 75.6%
[5]
  growth: 101%
[6]
  growth: 88%

## CCCCOc1ccc(NC(=O)n2nc(N=NN(C)C)c3ccc(Cl)cc32)cc1
[7]
  growth: 98.8%
[2]
  growth: 106%
[3]
  growth: 106%
[4]
  growth: 85.2%
[8]
  growth: 91.3%
[5]
  growth: 113%
[6]
  growth: 110%

## Oc1ccccc1-c1nc2ccccn2c1NCCN1CCOCC1
[7]
  growth: 99.2%
[2]
  growth: 102%
[3]
  growth: 94.8%
[4]
  growth: 96.7%
[8]
  growth: 93.9%
[5]
  growth: 101%
[6]
  growth: 91.2%

## COc1cc(NC(=O)c2cccc(-c3cc(=O)c4c(OC)c(OC)c(OC)cc4o3)c2)cc(OC)c1OC
[7]
  growth: 27%
[2]
  growth: 6.36% (active)
[3]
  growth: 67%
[4]
  growth: 34.3%
[8]
  growth: 48.6%
[5]
  growth: 74.1%
[6]
  growth: 45.8%

## CS(=O)(=O)c1ccc(N/N=C/c2c(-c3ccc(S(C)(=O)=O)cc3)[nH]c3ccc(F)cc23)cc1
[7]
  growth: 23.9%
[2]
  growth: 40.3%
[3]
  growth: 59.7%
[4]
  growth: 18.9%
[8]
  growth: 27.1%
[5]
  growth: 52.3%
[6]
  growth: 29.2%

## COc1ccc(NC(=O)c2cccc(-c3cc(=O)c4c(O)c(OC)c(OC)cc4o3)c2)cc1
[7]
  growth: 31%
[2]
  growth: 105%
[3]
  growth: 102%
[4]
  growth: 93.3%
[8]
  growth: 70.5%
[5]
  growth: 101%
[6]
  growth: 103%

## CCCCN(CCCC)CCCn1c(=O)c2sc3ncccc3c2n2nnc(-c3ccccc3)c12
[7]
  growth: 124%
[2]
  growth: -84.2% (active)
[3]
  growth: 100%
[4]
  growth: 93.2%
[8]
  growth: 83.6%
[5]
  growth: 118%
[6]
  growth: 107%

## Cn1cc(Nc2nccc(-c3ccc(N4CCCC4)c(C#N)c3)n2)cn1
[7]
  growth: 37.7%
[2]
  growth: 0.731% (active)
[3]
  growth: 14.2%
[4]
  growth: 27.3%
[8]
  growth: 11.5%
[5]
  growth: 59.8%
[6]
  growth: 31.6%

## CC(=[N-])N1CCC[C@@H](Nc2c3ccccc3nc3ccccc23)C1.[Cl][Pt].[NH-]CCC[NH-]
[7]
  growth: 79%
[2]
  growth: 81.9%
[3]
  growth: 20.5%
[4]
  growth: 10.6%
[8]
  growth: 14.9%
[5]
  growth: 49.7%
[6]
  growth: 49%

## Cc1ccc(NC(=O)C(Cl)Cl)cc1
[7]
  growth: 110%
[2]
  growth: 107%
[3]
  growth: 106%
[4]
  growth: 94.6%
[8]
  growth: 96.5%
[5]
  growth: 115%
[6]
  growth: 104%

## O=S(=O)(Nc1ccsc1-c1nc(-c2ccccc2)no1)c1cc(Cl)cc(Cl)c1
[7]
  growth: 99.5%
[2]
  growth: 88.9%
[3]
  growth: 95.8%
[4]
  growth: 92.4%
[8]
  growth: 89.9%
[5]
  growth: 104%
[6]
  growth: 93.2%

## Cc1cc(Cl)nc(N(CCCNc2ccnc3cc(Cl)ccc23)Cc2ccccn2)n1
[7]
  growth: 54%
[2]
  growth: 52.7%
[3]
  growth: 53.3%
[4]
  growth: 32.9%
[8]
  growth: 14.9%
[5]
  growth: 74.2%
[6]
  growth: 48%

## CC(C)OC(=O)OCOP(=O)(OCOC(=O)OC(C)C)C1CCCN(O)C1=O (centres undefined)
[7]
  growth: 22.8%
[2]
  growth: 47.3%
[3]
  growth: 32.3%
[4]
  growth: 31.9%
[8]
  growth: 13.4%
[5]
  growth: 23.7%
[6]
  growth: 9.54% (active)

## Cc1nc(Nc2ccc(NC(=S)Nc3ccccc3)cc2)nc2nc(Nc3ccc(S(=O)(=O)O)cc3)[nH]c(=O)c12
[7]
  growth: 61%
[2]
  growth: 105%
[3]
  growth: 116%
[4]
  growth: 102%
[8]
  growth: 103%
[5]
  growth: 118%
[6]
  growth: 120%

## C=C(C)[C@@H]1CC[C@]2(C(=O)NCC(=O)O)CC[C@]3(C)[C@H](CC[C@@H]4[C@@]5(C)Cc6c([nH]c7ccccc67)C(C)(C)[C@@H]5CC[C@]43C)[C@@H]12
[7]
  growth: 65.7%
[2]
  growth: 87.1%
[3]
  growth: 85%
[4]
  growth: 81.4%
[8]
  growth: 77.4%
[5]
  growth: 98.4%
[6]
  growth: 88.1%

## C/C(=N\NC(=O)Cn1c(-c2ccc(S(C)(=O)=O)cc2)nc2cc(Cl)ccc21)c1ccc(Cl)cc1
[7]
  growth: 92.3%
[2]
  growth: 79.1%
[3]
  growth: 92.2%
[4]
  growth: 62%
[8]
  growth: 80.5%
[5]
  growth: 103%
[6]
  growth: 76.4%

## Cc1cc(N(CCCNc2ccnc3cc(Cl)ccc23)Cc2ccccn2)nc(N2CCCC2)n1
[7]
  growth: 91.7%
[2]
  growth: 86.7%
[3]
  growth: 70.5%
[4]
  growth: 56.9%
[8]
  growth: 50.3%
[5]
  growth: 89.2%
[6]
  growth: 82.8%

## Nc1ccc(S(=O)(=O)Nc2ccsc2-c2nc(-c3ccccc3)no2)cc1
[7]
  growth: 59%
[2]
  growth: 3.96% (active)
[3]
  growth: 29.8%
[4]
  growth: 55.9%
[8]
  growth: 38.4%
[5]
  growth: 79.4%
[6]
  growth: 33.6%

## C=CC(=O)Nc1cccc(C)c1Nc1cc(-c2cccnc2Cc2c(C)c(OC)cc(OC)c2C)ncn1
[7]
  growth: 5.86% (active)
[2]
  growth: 19.9%
[3]
  growth: 24.8%
[4]
  growth: 8.59% (active)
[8]
  growth: 15.8%
[5]
  growth: 71.1%
[6]
  growth: 17.6%

## O=C1NN(C(=O)c2ccc(O)cc2)C(c2ccccc2)=N/C1=C\c1cn(-c2ccccc2)nc1-c1ccccc1
[7]
  growth: 94.7%
[2]
  growth: 105%
[3]
  growth: 110%
[4]
  growth: 96%
[8]
  growth: 95.7%
[5]
  growth: 104%
[6]
  growth: 98.1%

## O=C1N/C(=N/O)S/C1=C/c1cn(-c2ccccc2)nc1-c1ccccc1
[7]
  growth: 92.3%
[2]
  growth: 106%
[3]
  growth: 107%
[4]
  growth: 82.2%
[8]
  growth: 82.4%
[5]
  growth: 126%
[6]
  growth: 86.4%

## Cn1c(NCCc2ccc(O)c(O)c2)nc2c1c(=O)n(Cc1ccc(Cl)cc1)c(=O)n2C
[7]
  growth: 71.6%
[2]
  growth: 76.3%
[3]
  growth: 75.9%
[4]
  growth: 75.3%
[8]
  growth: 71.4%
[5]
  growth: 89.3%
[6]
  growth: 79.6%

## CN1CCN(C(=O)[C@@]2(C)CC[C@]3(C)CC[C@]4(C)C(=CC[C@@H]5[C@@]6(C)C/C(=C/c7ccncc7)C(=O)C(C)(C)[C@@H]6CC[C@]54C)[C@@H]3C2)CC1
[7]
  growth: 55.6%
[2]
  growth: 44.6%
[3]
  growth: 31.6%
[4]
  growth: 23.3%
[8]
  growth: 12%
[5]
  growth: 58.1%
[6]
  growth: 36.6%

## Cc1ccc(/C=C(\C#N)n2nnc3cc(Cl)c(Cl)cc32)cc1
[7]
  growth: 7.89% (active)
[2]
  growth: -46.7% (active)
[3]
  growth: 16.3%
[4]
  growth: 6.58% (active)
[8]
  growth: 8.31% (active)
[5]
  growth: 13.6%
[6]
  growth: 0.682% (active)

## COc1ccc(Oc2nc(Nc3ccc(N4CCOCC4)nc3)ncc2NC(=O)c2cc(OC)cc(OC)c2)cc1
[7]
  growth: 80.2%
[2]
  growth: 32.7%
[3]
  growth: 75.8%
[4]
  growth: 63.8%
[8]
  growth: 72.1%
[5]
  growth: 95.2%
[6]
  growth: 64%

## C=C1c2c(C)nn(-c3ccc(S(N)(=O)=O)cc3)c2N(C)C23CC1C1(C)c4c(C)nn(-c5ccc(S(N)(=O)=O)cc5)c4N(C)C(C)(CC12)C3 (centres undefined)
[7]
  growth: 49.6%
[2]
  growth: 32.9%
[3]
  growth: 39.2%
[4]
  growth: 15.9%
[8]
  growth: 14.4%
[5]
  growth: 47%
[6]
  growth: 33.1%

## CS(=O)(=O)c1ccc(-c2[nH]c3ccc(F)cc3c2/C=N/NC(N)=S)cc1
[7]
  growth: 39.3%
[2]
  growth: -16.3% (active)
[3]
  growth: 21.3%
[4]
  growth: 19.3%
[8]
  growth: 8.16% (active)
[5]
  growth: 24.3%
[6]
  growth: 18.5%

## Cc1nc2ccc(C(=O)NCc3cc(C(=O)O)c(C)o3)cc2nc1C
[7]
  growth: 96.1%
[2]
  growth: 96.2%
[3]
  growth: 99.3%
[4]
  growth: 101%
[8]
  growth: 95.5%
[5]
  growth: 98%
[6]
  growth: 92.3%

## Cc1cc(N(CCCNc2ccnc3cc(Cl)ccc23)Cc2ccccn2)nc(N2CCOCC2)n1
[7]
  growth: 90.5%
[2]
  growth: 111%
[3]
  growth: 83.5%
[4]
  growth: 87%
[8]
  growth: 57.9%
[5]
  growth: 105%
[6]
  growth: 103%
